The results in this text go back to ChEMBL document CHEMBL1961873, “Compounds: GSK PKIS; Assays: Nanosyn kinase panel” (2012).

Each structure is given as a SMILES string.

Assay [1] concerns the target T1, Mitogen-activated protein kinase 12 (Homo sapiens) (UniProt P53778).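 Further: values are averaged p38gamma kinase inhibition readings, compounds tested at 1 µM.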
T1 sequence (whole entry): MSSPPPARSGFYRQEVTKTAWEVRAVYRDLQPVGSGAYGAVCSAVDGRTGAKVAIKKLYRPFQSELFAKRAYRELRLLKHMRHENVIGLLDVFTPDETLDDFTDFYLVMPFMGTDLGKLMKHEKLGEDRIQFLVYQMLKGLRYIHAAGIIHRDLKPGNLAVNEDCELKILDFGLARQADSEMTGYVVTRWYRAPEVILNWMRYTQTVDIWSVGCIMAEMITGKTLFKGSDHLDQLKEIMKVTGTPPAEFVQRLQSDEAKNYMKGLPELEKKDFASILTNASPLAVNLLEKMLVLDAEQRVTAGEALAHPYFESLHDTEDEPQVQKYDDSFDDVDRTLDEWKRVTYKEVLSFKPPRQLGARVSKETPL
Conditions: at 1 µM.

Assay [2] addresses SRSF protein kinase 1 (Homo sapiens) (UniProt Q96SB4). Conditions: at 0.1 µM.
For assay [3] the target is unchanged. Conditions: at 1 µM.
The target in assay [4] is Phosphatidylinositol 4,5-bisphosphate 3-kinase catalytic subunit alpha isoform (Homo sapiens) (UniProt P42336). Conditions: at 0.1 µM.
Assay [5] has the same target. Conditions: at 1 µM.
Assay [6] has as its target T2, Phosphatidylinositol 4,5-bisphosphate 3-kinase catalytic subunit delta isoform (Homo sapiens) (UniProt O00329).
T2 sequence (whole entry): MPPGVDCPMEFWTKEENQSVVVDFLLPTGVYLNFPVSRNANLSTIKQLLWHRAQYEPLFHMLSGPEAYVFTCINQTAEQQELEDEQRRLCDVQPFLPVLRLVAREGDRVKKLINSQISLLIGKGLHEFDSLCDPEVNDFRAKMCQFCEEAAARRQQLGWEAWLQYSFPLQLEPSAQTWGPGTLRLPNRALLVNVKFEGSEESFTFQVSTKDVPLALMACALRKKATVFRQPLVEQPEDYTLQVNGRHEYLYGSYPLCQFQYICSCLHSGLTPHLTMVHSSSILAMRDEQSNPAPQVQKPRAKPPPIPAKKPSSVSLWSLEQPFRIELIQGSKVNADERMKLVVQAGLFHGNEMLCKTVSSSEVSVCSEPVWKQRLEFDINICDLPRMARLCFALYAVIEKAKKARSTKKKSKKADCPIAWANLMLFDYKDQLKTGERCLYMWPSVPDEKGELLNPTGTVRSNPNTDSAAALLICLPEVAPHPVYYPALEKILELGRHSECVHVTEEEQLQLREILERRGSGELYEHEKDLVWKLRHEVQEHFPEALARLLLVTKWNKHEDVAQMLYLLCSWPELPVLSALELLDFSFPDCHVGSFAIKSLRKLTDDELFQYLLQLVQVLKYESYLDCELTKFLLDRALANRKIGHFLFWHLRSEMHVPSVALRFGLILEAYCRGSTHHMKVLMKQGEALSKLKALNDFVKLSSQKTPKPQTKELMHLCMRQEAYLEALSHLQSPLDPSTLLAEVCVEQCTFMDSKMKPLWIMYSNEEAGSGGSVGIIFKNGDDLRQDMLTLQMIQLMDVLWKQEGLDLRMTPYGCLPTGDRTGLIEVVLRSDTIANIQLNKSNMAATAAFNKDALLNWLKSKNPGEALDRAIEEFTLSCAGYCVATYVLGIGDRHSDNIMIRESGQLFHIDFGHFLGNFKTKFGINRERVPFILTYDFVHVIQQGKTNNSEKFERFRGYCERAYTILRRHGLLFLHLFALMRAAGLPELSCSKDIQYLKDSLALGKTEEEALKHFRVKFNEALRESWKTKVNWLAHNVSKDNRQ
The note with it: at 0.1 µM.

The target of assay [7] is T2, Phosphatidylinositol 4,5-bisphosphate 3-kinase catalytic subunit delta isoform (Homo sapiens). The note with it: at 1 µM.
Assay [8] addresses Phosphatidylinositol 4-kinase beta (Homo sapiens) (UniProt Q9UBF8). Conditions: at 0.1 µM.
The target is the same in assay [9]. The note with it: at 1 µM.
The target in assay [10] is Sphingosine kinase 1 (Homo sapiens) (UniProt Q9NYA1). The note with it: at 0.1 µM.
Assay [11] has the same target. The note with it: at 1 µM.
For assay [12], the target named is T3, Sphingosine kinase 2 (Homo sapiens) (UniProt Q9NRA0).
T3 sequence (whole entry): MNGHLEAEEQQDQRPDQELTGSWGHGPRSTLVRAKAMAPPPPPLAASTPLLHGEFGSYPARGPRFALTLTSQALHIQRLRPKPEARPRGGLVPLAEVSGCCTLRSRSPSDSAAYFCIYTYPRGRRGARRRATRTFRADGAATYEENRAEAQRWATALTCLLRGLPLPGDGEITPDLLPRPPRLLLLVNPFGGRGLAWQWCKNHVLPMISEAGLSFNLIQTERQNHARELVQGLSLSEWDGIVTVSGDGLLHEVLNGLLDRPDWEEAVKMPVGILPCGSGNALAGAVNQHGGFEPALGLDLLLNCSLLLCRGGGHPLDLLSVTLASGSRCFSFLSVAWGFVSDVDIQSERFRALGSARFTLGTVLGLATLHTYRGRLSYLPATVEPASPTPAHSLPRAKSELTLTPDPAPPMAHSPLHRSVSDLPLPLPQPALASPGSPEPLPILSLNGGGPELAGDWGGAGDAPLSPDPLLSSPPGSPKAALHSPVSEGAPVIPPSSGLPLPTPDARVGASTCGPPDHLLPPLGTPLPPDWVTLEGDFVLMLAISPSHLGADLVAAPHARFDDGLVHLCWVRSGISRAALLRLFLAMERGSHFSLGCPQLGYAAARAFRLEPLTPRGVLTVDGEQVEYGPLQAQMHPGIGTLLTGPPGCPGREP
The note with it: at 0.1 µM.

Assay [13] addresses T3, Sphingosine kinase 2 (Homo sapiens). The note with it: at 1 µM.
Assay [14] has as its target Casein kinase II subunit alpha (Homo sapiens) (UniProt P68400). Conditions: at 0.1 µM.
Assay [15] has the same target. Conditions: at 1 µM.
In assay [16] the target is T4, Inhibitor of nuclear factor kappa-B kinase subunit alpha (Homo sapiens) (UniProt O15111).
T4 sequence (whole entry): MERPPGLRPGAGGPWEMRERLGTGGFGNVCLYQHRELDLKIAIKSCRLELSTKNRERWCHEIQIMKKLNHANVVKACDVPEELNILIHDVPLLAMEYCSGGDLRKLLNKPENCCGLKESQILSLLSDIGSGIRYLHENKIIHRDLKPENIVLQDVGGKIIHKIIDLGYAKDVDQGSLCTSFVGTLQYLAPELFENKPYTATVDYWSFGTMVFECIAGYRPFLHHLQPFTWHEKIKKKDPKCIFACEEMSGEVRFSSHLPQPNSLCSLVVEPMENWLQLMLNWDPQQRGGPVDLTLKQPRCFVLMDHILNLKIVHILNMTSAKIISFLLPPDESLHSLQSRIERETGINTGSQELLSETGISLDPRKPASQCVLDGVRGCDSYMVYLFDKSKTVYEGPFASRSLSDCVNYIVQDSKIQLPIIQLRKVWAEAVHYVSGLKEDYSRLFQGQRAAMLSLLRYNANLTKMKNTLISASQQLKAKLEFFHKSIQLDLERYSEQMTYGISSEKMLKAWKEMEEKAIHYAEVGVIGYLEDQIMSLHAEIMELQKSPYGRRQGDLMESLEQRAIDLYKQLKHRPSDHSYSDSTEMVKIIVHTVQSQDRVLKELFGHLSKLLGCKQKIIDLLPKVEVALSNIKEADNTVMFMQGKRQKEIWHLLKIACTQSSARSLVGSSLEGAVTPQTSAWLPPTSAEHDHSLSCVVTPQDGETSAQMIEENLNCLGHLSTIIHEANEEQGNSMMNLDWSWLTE
Conditions: at 0.1 µM.

Assay [17] has as its target T4, Inhibitor of nuclear factor kappa-B kinase subunit alpha (Homo sapiens). Conditions: at 1 µM.
The target of assay [18] is T5, Inhibitor of nuclear factor kappa-B kinase subunit beta (Homo sapiens) (UniProt O14920).
T5 sequence (whole entry): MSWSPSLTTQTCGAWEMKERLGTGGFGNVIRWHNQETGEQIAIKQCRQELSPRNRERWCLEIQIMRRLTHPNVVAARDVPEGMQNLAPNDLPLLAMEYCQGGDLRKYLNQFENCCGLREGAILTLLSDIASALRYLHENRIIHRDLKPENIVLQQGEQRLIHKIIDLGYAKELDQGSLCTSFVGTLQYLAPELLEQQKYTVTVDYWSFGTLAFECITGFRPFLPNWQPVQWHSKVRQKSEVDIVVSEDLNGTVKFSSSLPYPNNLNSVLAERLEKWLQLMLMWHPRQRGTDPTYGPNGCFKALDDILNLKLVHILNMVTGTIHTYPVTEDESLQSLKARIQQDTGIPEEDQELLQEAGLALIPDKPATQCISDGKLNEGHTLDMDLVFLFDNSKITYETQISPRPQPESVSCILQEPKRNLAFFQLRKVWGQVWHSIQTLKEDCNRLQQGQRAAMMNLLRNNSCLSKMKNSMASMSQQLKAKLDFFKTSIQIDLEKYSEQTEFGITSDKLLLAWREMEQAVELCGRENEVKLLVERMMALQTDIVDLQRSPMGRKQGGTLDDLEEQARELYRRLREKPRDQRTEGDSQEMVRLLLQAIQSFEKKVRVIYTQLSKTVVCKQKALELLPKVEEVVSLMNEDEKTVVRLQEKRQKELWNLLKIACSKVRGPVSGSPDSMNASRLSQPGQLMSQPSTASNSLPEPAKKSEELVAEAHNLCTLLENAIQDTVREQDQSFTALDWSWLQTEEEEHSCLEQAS
The note with it: at 0.1 µM.

The target in assay [19] is T5, Inhibitor of nuclear factor kappa-B kinase subunit beta (Homo sapiens). Conditions: at 1 µM.
Assay [20] concerns the target T6, Inhibitor of nuclear factor kappa-B kinase subunit epsilon (Homo sapiens) (UniProt Q14164).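 Further: mean inhibition of IKKε reported, from the GSK PKIS dataset.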
T6 sequence (whole entry): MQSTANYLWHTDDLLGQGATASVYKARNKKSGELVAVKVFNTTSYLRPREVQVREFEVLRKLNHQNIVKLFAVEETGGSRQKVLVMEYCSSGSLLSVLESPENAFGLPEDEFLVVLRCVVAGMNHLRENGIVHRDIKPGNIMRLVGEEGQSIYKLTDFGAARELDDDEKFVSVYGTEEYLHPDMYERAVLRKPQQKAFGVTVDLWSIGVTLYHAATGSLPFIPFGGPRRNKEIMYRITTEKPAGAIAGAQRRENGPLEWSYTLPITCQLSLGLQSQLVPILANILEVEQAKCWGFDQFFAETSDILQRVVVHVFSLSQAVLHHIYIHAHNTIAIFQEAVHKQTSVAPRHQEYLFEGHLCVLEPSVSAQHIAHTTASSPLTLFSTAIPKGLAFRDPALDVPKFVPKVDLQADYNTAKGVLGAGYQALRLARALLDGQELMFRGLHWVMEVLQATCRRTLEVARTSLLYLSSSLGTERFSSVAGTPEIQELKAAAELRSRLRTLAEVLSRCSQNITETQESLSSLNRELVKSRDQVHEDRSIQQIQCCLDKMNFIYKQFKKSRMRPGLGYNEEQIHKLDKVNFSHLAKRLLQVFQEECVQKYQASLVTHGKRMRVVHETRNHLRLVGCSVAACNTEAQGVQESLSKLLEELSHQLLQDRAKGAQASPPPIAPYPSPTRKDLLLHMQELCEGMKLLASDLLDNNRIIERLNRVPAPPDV
The note with it: at 0.1 µM.

Sequence of SRSF protein kinase 1 (Homo sapiens) (Q96SB4 whole entry): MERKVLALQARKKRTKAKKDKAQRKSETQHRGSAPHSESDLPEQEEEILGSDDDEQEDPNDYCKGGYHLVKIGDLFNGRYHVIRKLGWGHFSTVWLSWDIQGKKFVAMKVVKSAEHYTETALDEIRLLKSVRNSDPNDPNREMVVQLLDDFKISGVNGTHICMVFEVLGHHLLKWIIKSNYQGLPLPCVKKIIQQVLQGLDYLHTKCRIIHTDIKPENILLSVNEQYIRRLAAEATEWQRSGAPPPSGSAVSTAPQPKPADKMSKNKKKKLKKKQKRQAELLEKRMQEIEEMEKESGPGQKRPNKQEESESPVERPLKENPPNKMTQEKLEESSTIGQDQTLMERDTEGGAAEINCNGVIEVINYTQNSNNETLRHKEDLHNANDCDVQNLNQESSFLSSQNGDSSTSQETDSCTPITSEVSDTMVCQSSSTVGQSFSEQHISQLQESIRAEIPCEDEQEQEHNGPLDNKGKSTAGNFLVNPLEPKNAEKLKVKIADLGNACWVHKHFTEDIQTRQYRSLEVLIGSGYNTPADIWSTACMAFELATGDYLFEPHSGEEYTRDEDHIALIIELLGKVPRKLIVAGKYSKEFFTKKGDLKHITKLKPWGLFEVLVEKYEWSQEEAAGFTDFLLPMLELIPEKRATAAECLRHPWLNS
Sequence of Sphingosine kinase 1 (Homo sapiens) (Q9NYA1 whole entry): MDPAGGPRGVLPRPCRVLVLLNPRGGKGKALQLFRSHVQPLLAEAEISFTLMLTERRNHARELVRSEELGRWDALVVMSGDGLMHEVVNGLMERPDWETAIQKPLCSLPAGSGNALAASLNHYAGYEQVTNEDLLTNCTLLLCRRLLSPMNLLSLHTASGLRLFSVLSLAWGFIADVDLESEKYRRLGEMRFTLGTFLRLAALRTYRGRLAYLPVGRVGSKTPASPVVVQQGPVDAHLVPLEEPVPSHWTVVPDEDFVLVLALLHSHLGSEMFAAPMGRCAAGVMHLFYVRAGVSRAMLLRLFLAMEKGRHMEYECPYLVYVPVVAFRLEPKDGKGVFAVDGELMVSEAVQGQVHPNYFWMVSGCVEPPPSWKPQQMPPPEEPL
Sequence of Casein kinase II subunit alpha (Homo sapiens) (P68400 whole entry, looked up): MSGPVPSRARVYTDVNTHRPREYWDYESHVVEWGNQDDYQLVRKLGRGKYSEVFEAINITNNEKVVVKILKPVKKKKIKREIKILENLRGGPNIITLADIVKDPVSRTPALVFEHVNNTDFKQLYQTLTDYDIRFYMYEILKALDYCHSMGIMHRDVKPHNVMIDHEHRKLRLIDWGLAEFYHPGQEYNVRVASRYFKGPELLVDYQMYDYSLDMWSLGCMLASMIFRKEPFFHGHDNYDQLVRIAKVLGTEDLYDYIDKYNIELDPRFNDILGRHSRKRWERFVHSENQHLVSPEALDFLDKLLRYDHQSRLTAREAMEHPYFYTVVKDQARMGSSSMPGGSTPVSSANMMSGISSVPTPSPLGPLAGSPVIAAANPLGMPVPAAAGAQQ
Sequence of Phosphatidylinositol 4-kinase beta (Homo sapiens) (Q9UBF8 2-816 limits assumed): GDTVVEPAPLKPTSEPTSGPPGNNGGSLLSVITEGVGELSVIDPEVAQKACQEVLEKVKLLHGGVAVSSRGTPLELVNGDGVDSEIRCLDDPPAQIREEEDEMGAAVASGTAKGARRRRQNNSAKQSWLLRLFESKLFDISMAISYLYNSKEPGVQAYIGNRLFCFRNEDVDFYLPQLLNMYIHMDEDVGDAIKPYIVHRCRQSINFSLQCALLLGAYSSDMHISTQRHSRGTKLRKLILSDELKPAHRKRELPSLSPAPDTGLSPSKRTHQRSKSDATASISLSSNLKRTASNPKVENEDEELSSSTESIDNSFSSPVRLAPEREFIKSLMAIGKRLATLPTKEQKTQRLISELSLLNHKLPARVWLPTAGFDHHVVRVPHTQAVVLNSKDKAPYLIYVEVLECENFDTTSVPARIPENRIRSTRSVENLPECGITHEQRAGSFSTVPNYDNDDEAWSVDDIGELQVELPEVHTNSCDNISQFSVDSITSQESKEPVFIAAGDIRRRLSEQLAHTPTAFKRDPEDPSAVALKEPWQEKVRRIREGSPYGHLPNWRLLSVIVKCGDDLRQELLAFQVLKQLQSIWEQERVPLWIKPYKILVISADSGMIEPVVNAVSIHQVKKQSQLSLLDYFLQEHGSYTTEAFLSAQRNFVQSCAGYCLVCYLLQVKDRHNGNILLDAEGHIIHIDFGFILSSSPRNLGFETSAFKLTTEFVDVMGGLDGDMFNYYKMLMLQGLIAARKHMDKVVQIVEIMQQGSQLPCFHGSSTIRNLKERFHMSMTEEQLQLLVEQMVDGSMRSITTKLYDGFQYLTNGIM
Sequence of Phosphatidylinositol 4,5-bisphosphate 3-kinase catalytic subunit alpha isoform (Homo sapiens) (P42336 whole entry, canonical isoform): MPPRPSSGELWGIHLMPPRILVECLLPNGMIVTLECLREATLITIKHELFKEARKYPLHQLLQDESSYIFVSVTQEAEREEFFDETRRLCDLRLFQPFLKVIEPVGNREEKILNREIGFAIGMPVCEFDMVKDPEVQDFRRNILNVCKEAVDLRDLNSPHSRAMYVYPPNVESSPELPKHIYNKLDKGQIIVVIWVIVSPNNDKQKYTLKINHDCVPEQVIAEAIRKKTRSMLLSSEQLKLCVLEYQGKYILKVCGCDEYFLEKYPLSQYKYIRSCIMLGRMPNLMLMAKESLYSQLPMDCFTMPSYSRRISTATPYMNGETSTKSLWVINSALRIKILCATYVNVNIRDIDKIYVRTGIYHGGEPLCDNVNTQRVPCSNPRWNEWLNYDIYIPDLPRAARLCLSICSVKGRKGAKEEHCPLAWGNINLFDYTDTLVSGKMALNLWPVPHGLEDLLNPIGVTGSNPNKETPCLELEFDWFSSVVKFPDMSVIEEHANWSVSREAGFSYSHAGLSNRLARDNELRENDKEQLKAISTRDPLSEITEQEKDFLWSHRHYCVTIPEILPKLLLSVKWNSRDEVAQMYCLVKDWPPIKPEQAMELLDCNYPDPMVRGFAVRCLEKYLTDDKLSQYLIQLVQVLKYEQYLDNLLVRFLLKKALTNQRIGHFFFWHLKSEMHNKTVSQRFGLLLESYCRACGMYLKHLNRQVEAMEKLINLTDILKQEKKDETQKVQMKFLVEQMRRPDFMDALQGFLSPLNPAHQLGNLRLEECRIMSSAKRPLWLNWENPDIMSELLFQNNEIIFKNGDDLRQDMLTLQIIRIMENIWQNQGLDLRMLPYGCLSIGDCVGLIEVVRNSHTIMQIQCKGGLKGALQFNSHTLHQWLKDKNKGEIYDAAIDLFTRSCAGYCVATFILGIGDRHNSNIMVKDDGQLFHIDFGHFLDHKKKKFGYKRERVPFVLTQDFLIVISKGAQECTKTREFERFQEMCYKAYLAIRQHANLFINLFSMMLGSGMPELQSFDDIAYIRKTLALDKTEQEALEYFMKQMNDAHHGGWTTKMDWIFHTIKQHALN

By inhibition is commonly meant the change of the read-out against control, counted positive when it falls. As to `CN(C)c1cc2c(Nc3ccc4nc(Cc5ccccc5)[nH]c4c3)ncnc2cn1`, the inhibition is 2.45% in assay [1]; -1.74% in assay [2]; -1.6% in [3]; 7% in assay [4]; 8.83% in assay [5]; 7.22% in assay [6]. For the same compound, the inhibition in assay [7] was 8.91%; in assay [8], -2.6%; in assay [9], 5.38%; in [10] it was -1.38%; in [11], -4.39%; in assay [12], -0.89%. The inhibition was -0.82% in [13]; 3.31% in [14]; 1.45% in assay [15]; 9.26% in assay [16]; 9.4% in [17]; 7.48% in [18]. The inhibition worked out at 6.68% in assay [19] and 17.5% in [20].

With `COc1cc(C=NNc2ncnc3c2cnn3-c2ccccc2)ccc1O`, the inhibition in [1] is 5.79%; in assay [2], -0.73%; in assay [3], 0.63%; in assay [4] it was 6.59%; in assay [5] it was 15.9%; in assay [6], 8.17%. Further, the inhibition in [7] is 18%; in [8] it was -0.81%; in assay [9], -0.12%; in [10], -0.86%; in assay [11], -3.84%; in assay [12] it was -0.52%. For the same compound, the inhibition in [13] is -2.55%; in assay [14], 9.38%; in assay [15] it was 41.6%; in assay [16], 10.6%; in [17], -1.27%; in assay [18], 3.33%. The inhibition in assay [19] was -0.52%; in assay [20], 3.38%.

Consider `NCc1ccc(-c2nc(-c3ccc(Cl)c(O)c3)c(-c3ccncc3)[nH]2)cc1`, for which the inhibition in assay [1] is 2.04%; in [2], -1.76%; in assay [3], -4.18%; in assay [4], -0.47%; in [5], 3.94%; in assay [6] it was 0.9%. Besides, the inhibition in assay [7] was 6.6%; in [8], -3.9%; in [9] it was -2.79%; in assay [10], 2.55%; in [11], -0.71%; in assay [12], -0.06%. The inhibition in assay [13] is 0%; in [14], 0.86%; in assay [15], 1.53%; in assay [16] it was 3.45%; in [17], -3.91%; in assay [18], 1.08%. Moreover, the values for the inhibition in [19] and in [20] were 0.02% and 1.2%, respectively.
